# Inconclusive results are not listed. Active and inactive are the calls of the source. How the source made its calls: active means hit-call score of the fitted dose curve at least 0.9, where 1 is the maximum; inconclusive means response in the unintended direction; inactive means score below 0.9.
# What was measured:
# [1] = molecular target: Muscarinic acetylcholine receptor M2 (Homo sapiens) (UniProt P08172); test: NVS_GPCR_hM2: NovaScreen (NVS) G Protein-Coupled Receptor Assay for human Muscarinic, M2 Receptor (AID 2283273)
# Procedure, shortened: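 CHO membrane prep, radioligand + test compound, 1 h; filtration, scintillation count. Screen 25 uM duplicate → conc. series for actives. Readout: decrease in binding vs DMSO control.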
# [2] = molecular target: human Muscarinic, M4 Receptor, CHRM4 (gene 1132) (UniProt P08173); test: NVS_GPCR_hM4: NovaScreen (NVS) G Protein-Coupled Receptor Assay for human Muscarinic, M4 Receptor (AID 2283274)
# Procedure, shortened: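 Cell-free radioligand displacement using CHO-derived human M4 receptor protein, 1 h after dosing; bound radioactivity by filtration and scintillation counting. Primary screen single 25 uM duplicate, actives followed in concentration series.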
# [3] = molecular target: Muscarinic acetylcholine receptor M5 (Homo sapiens) (UniProt P08912); test: NVS_GPCR_hM5: NovaScreen (NVS) G Protein-Coupled Receptor Assay for human Muscarinic, M5 Receptor (AID 2283275)
# Procedure, shortened: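 Radioligand displacement on CHO-derived membrane preparations, 1 h, filter-based scintillation counting. Single-concentration duplicate screen at 25 uM; hits (e.g. 30% inhibition) retested in singleton concentration-response up to 50 uM. Loss of binding fitted versus DMSO.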
# [4] = molecular target: human Neurotensin Receptor (NTS), NTSR1 (gene 4923) (UniProt P30989); test: NVS_GPCR_hNTS: NovaScreen (NVS) G Protein-Coupled Receptor Assay for human Neurotensin Receptor (NTS) (AID 2283279)
# Procedure, shortened: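 Radioligand displacement on human NTSR1 protein from CHO cells, cell-free, 1 h, filter-based scintillation counting. Primary screen at 25 uM in duplicate; hits rerun in concentration-response up to 50 uM.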
# [5] = molecular target: human Opioid Receptor Delta 1 (Opiate D1), OPRD1 (gene 4985) (UniProt P41143); test: NVS_GPCR_hOpiate_D1: NovaScreen (NVS) G Protein-Coupled Receptor Assay for human Opioid Receptor Delta 1 (Opiate D1) (AID 2283280)
# Procedure, shortened: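 Radioligand displacement on membranes from CHO cells expressing the receptor, read by filter scintillation counting 1 h after dosing. Duplicate single-point screen at 25 uM, then concentration series for actives; loss of signal versus DMSO.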
# [6] = molecular target: rat Serotonin, 5-Hydroxytryptamine Receptor 1 (5HT1), Non-Selective Binding, Htr1a (gene 24473) (UniProt P19327); test: NVS_GPCR_r5HT1_NonSelective: NovaScreen (NVS) G Protein-Coupled Receptor Assay for rat Serotonin, 5-Hydroxytryptamine Receptor 1 (5HT1), Non-Selective Binding (AID 2283286)
# Procedure, shortened: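 Rat cortical membranes, radioligand displacement, 1 h incubation, read by filter scintillation. Primary screen in duplicate at 25 uM. Hits (e.g. ≥30% inhibition) went to concentration-response up to 50 uM, fitted as loss of binding versus DMSO.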
# [7] = test system: rabbit Platelet Activating Factor Receptor (PAF), gene 100354046; test: NVS_GPCR_rabPAF: NovaScreen (NVS) G Protein-Coupled Receptor Assay for rabbit Platelet Activating Factor Receptor (PAF) (AID 2283287)
# Procedure, shortened: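 Rabbit platelet membrane preparation; radioligand displacement read by filter-based scintillation counting 1 h after dosing, loss of signal versus DMSO. Primary screen in duplicate at 25 uM, actives followed up in concentration series.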
# [8] = test system: 5-hydroxytryptamine receptor 2C (pig); test: NVS_GPCR_p5HT2C: NovaScreen (NVS) G Protein-Coupled Receptor Assay for pig Serotonin, 5-Hydroxytryptamine Receptor 2C (5HT2C) (AID 2283288)
# Procedure, shortened: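 Pig choroid plexus membranes; radioligand competitive binding, filter-based scintillation counting, read 1 h after dosing. Primary screen in duplicate at 25 uM; actives then run as concentration series; loss of signal versus DMSO baseline.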
# [9] = molecular target: rat Adrenergic, Alpha 1, Non-selective Receptor (Adra1), Adra1a (gene 29412) (UniProt P43140); test: NVS_GPCR_rAdra1_NonSelective: NovaScreen (NVS) G Protein-Coupled Receptor Assay for rat Adrenergic, Alpha 1, Non-selective Receptor (Adra1) (AID 2283289)
# Procedure, shortened: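 Rat forebrain membranes; radioligand displacement read by filter-based scintillation counting 1 h after dosing. Primary screen in duplicate at 25 uM; hits (e.g. ≥30% inhibition) rerun as concentration–response to 50 uM max. Fitted versus DMSO.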
# [10] = molecular target: human Neurokinin, NK2 Receptor, TACR2 (gene 6865) (UniProt P21452); test: NVS_GPCR_hNK2: NovaScreen (NVS) G Protein-Coupled Receptor Assay for human Neurokinin, NK2 Receptor (AID 2283278);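 further: actives reduce bound radioligand signal relative to DMSO baseline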
# Procedure, shortened: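 Filter-based scintillation counting measured radioligand bound to receptor extracted from CHO cells, 4 hours after compound addition. Chemicals screened first at 25 uM in duplicate, with actives retested in concentration series relative to DMSO.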
# [11] = molecular target: mouse Cholecystokinin, CCK1 Receptor (CCKA), Cckar (gene 12425) (UniProt O08786); test: NVS_GPCR_mCCKAPeripheral: NovaScreen (NVS) G Protein-Coupled Receptor Assay for mouse Cholecystokinin, CCK1 Receptor (CCKA) (AID 2283285)
# Procedure, shortened: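 Radioligand competitive displacement on mouse pancreatic membranes, 2 h incubation; filter-based scintillation counting, loss of signal versus DMSO. Single-concentration screen at 25 uM in duplicate, actives retested in concentration-response up to 50 uM.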
# [12] = molecular target: human Thromboxane A2 Receptor (TXA2), TBXA2R (gene 6915) (UniProt P21731); test: NVS_GPCR_hTXA2: NovaScreen (NVS) G Protein-Coupled Receptor Assay for human Thromboxane A2 Receptor (TXA2) (AID 2283282);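 further: actives reduce bound radioligand signal relative to DMSO baseline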
# Procedure, shortened: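 Filter scintillation counting of bound radioligand, human platelet protein, 1 h exposure. Single-concentration duplicates (25 uM) first, concentration-response follow-up for actives. Binding loss scored against DMSO baseline.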
# [13] = molecular target: human Orphanin, Opioid Related Nociceptin Receptor 1 (ORL1), OPRL1 (gene 4987) (UniProt P41146); test: NVS_GPCR_hORL1: NovaScreen (NVS) G Protein-Coupled Receptor Assay for human Orphanin, Opioid Related Nociceptin Receptor 1 (ORL1) (AID 2283283)
# Procedure, shortened: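 Filter-based radioligand displacement with receptor extracted from HEK293 cells, read 1 hour after dosing by scintillation counting. Duplicate single-point screen at 25 uM; qualifying chemicals then run in concentration-response to 50 uM, analysed relative to DMSO.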
# [14] = molecular target: human Neuropeptide Receptor Y1 (NPY1), NPY1R (gene 4886) (UniProt P25929); test: NVS_GPCR_hNPY1: NovaScreen (NVS) G Protein-Coupled Receptor Assay for human Neuropeptide Receptor Y1 (NPY1) (AID 2283276)
# Procedure, shortened: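 Cell-free radioligand binding using receptor extracted from SK-N-MC cells, 1 h incubation, filter-based scintillation counting. Primary screen single concentration 25 uM in duplicate; actives followed in concentration series. Loss of bound signal scored versus DMSO.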
# [15] = molecular target: Neuropeptide Y receptor type 2 (Homo sapiens) (UniProt P49146); test: NVS_GPCR_hNPY2: NovaScreen (NVS) G Protein-Coupled Receptor Assay for human Neuropeptide Receptor Y2 (NPY2) (AID 2283277)
# Procedure, shortened: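 Radioligand binding on membranes extracted from SK-N-MC cells, cell-free, read 1 h after dosing by filter-based scintillation counting. Loss of signal vs DMSO. Primary screen in duplicate at 25 uM; actives followed up in concentration-response up to 50 uM.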
# [16] = molecular target: guinea pig Bradykinin Receptor B2 (BK2), BDKRB2 (gene 100135486) (UniProt O70526); test: NVS_GPCR_gBK2: NovaScreen (NVS) G Protein-Coupled Receptor Assay for guinea pig Bradykinin Receptor B2 (BK2) (AID 2283292)
# Procedure, shortened: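 Radioligand displacement on guinea pig ileum membranes for 1 h, read by filter-based scintillation counting; loss of signal relative to DMSO. Compounds were screened in duplicate at 25 uM, and those passing the threshold were retested in concentration-response up to 50 uM.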
# [17] = molecular target: mouse Cholecystokinin, CCK2 Receptor (CCKB), Cckbr (gene 12426) (UniProt P56481); test: NVS_GPCR_mCKKBCentral: NovaScreen (NVS) G Protein-Coupled Receptor Assay for mouse Cholecystokinin, CCK2 Receptor (CCKB) (AID 2283293)
# Procedure, shortened: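 Radioligand displacement binding on mouse forebrain membranes, 2 h exposure, filter-based scintillation counting. Primary screen in duplicate at 25 uM; actives (e.g. ≥30% inhibition) retested in concentration-response up to 50 uM; loss of binding signal relative to DMSO.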
# [18] = molecular target: human Vasopressin 1A Receptor (V1A), AVPR1A (gene 552) (UniProt P37288); test: NVS_GPCR_hV1A: NovaScreen (NVS) G Protein-Coupled Receptor Assay for human Vasopressin 1A Receptor (V1A) (AID 2283284)
# Procedure, shortened: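 Cell-free radioligand displacement on human platelet preparations, 1.5 h incubation, filter-based scintillation counting. Chemicals first tested in duplicate at 25 uM; actives then run in concentration-response up to 50 uM, loss of signal fitted against DMSO.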
# Sequence of rat Adrenergic, Alpha 1, Non-selective Receptor (Adra1), Adra1a (gene 29412) (P43140 whole entry, looked up): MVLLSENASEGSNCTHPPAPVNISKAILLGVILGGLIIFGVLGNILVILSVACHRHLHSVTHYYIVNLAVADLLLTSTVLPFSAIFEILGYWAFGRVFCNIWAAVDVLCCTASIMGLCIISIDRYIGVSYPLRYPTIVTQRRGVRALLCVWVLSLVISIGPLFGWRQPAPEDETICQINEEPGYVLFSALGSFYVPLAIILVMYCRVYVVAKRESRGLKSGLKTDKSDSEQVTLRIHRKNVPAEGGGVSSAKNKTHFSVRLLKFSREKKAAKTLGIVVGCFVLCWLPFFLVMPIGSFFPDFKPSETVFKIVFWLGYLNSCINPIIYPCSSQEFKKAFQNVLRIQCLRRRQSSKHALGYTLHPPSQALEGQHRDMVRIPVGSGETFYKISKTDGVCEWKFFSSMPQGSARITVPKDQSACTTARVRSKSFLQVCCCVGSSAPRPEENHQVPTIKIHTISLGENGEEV
# Sequence of human Thromboxane A2 Receptor (TXA2), TBXA2R (gene 6915) (P21731 whole entry, looked up): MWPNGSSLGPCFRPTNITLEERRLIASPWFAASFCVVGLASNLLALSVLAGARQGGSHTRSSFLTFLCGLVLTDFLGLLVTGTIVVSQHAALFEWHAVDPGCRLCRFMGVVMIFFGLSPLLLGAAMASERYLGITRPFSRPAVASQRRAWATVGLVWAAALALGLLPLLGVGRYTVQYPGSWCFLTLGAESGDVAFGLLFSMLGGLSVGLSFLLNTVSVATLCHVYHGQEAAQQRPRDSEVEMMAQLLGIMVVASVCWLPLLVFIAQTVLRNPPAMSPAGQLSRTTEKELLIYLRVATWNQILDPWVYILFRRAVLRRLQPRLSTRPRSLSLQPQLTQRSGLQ
# Sequence of human Neuropeptide Receptor Y1 (NPY1), NPY1R (gene 4886) (P25929 whole entry, looked up): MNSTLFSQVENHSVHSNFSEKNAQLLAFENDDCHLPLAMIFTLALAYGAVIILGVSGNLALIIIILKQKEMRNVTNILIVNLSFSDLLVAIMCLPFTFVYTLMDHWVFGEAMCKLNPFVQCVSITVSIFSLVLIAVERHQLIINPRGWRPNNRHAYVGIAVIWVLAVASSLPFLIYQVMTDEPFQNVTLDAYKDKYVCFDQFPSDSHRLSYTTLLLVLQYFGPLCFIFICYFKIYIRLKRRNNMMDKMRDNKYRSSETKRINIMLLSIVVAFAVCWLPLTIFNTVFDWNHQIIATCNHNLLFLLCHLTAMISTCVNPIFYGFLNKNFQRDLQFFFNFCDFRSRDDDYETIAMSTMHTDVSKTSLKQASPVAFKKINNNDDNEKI
# Sequence of human Orphanin, Opioid Related Nociceptin Receptor 1 (ORL1), OPRL1 (gene 4987) (P41146 whole entry, looked up): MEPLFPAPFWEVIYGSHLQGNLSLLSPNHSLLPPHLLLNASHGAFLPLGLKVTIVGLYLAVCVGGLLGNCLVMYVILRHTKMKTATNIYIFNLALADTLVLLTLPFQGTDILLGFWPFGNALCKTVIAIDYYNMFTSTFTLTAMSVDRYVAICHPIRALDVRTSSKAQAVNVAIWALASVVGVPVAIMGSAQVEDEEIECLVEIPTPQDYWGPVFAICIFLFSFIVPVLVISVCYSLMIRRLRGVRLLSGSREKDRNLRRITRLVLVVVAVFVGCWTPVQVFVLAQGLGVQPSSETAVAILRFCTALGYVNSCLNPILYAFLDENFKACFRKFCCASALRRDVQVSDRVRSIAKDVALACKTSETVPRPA
# Sequence of human Neurokinin, NK2 Receptor, TACR2 (gene 6865) (P21452 whole entry, looked up): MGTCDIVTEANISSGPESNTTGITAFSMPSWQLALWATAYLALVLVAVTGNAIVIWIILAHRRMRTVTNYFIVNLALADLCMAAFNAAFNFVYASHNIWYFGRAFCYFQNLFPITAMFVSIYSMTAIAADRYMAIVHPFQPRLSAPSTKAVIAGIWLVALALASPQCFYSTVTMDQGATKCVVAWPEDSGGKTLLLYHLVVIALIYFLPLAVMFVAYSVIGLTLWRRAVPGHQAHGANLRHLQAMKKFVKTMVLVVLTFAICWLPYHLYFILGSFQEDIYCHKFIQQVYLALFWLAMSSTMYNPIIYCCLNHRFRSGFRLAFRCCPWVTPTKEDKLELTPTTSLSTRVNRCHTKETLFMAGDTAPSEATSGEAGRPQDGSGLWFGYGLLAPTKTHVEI
# Sequence of Muscarinic acetylcholine receptor M5 (Homo sapiens) (P08912 whole entry, looked up): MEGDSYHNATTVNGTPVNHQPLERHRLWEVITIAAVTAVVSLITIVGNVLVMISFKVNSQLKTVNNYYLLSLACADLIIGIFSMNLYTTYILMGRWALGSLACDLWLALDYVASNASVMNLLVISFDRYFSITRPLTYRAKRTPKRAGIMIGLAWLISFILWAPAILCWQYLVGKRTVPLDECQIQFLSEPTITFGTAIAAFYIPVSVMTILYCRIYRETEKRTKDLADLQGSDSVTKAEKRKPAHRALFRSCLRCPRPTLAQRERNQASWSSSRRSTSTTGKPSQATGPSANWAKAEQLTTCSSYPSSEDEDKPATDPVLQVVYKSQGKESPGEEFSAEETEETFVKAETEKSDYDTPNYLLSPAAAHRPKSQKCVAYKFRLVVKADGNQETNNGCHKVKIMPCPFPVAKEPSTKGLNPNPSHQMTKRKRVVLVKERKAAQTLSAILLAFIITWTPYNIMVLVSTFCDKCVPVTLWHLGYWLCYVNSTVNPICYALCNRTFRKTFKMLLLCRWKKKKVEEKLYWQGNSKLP
# Sequence of mouse Cholecystokinin, CCK1 Receptor (CCKA), Cckar (gene 12425) (O08786 whole entry, looked up): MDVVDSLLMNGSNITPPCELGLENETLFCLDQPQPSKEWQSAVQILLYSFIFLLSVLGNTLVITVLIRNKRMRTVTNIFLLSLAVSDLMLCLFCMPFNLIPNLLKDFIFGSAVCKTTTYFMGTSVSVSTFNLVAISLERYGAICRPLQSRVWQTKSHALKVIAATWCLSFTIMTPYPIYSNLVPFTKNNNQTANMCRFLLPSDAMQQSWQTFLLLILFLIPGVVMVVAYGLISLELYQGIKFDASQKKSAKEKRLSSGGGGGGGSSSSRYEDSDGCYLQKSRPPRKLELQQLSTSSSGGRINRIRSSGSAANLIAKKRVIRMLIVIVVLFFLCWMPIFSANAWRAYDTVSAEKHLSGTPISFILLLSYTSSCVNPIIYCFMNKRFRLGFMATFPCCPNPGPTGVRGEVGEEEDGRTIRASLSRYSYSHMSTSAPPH
# Sequence of human Opioid Receptor Delta 1 (Opiate D1), OPRD1 (gene 4985) (P41143 whole entry, looked up): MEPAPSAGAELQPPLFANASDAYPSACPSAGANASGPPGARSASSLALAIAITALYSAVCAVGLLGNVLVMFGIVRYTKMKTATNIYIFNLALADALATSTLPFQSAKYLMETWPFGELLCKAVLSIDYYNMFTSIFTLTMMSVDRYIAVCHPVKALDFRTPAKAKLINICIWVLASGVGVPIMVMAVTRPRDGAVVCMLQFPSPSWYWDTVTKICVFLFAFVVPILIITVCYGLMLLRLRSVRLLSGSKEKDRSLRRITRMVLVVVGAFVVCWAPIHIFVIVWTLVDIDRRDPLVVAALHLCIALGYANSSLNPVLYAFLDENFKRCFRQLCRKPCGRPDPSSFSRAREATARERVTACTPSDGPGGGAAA
# Sequence of Neuropeptide Y receptor type 2 (Homo sapiens) (P49146 whole entry, looked up): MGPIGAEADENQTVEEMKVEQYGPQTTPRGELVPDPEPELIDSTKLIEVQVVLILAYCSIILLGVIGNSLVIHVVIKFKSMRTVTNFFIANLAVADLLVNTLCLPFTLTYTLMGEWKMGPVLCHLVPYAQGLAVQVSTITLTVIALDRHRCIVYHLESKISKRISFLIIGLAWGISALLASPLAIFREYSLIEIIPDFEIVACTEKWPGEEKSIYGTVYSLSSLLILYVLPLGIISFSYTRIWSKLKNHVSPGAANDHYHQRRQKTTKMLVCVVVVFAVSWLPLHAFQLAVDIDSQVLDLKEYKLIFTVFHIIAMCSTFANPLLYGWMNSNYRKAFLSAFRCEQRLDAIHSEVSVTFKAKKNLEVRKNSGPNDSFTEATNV
# Sequence of rat Serotonin, 5-Hydroxytryptamine Receptor 1 (5HT1), Non-Selective Binding, Htr1a (gene 24473) (P19327 whole entry, looked up): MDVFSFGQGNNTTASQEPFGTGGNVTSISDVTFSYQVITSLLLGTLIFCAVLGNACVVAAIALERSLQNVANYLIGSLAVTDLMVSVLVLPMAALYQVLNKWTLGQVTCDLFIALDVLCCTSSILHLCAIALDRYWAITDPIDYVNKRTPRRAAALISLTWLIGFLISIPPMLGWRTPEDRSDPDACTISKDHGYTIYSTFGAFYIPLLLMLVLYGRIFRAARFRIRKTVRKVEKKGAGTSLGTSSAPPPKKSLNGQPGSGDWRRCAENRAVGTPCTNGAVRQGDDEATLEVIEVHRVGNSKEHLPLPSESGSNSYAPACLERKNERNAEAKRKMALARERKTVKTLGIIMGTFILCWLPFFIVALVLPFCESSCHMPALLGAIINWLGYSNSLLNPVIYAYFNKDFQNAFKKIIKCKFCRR
# Sequence of human Muscarinic, M4 Receptor, CHRM4 (gene 1132) (P08173 whole entry, looked up): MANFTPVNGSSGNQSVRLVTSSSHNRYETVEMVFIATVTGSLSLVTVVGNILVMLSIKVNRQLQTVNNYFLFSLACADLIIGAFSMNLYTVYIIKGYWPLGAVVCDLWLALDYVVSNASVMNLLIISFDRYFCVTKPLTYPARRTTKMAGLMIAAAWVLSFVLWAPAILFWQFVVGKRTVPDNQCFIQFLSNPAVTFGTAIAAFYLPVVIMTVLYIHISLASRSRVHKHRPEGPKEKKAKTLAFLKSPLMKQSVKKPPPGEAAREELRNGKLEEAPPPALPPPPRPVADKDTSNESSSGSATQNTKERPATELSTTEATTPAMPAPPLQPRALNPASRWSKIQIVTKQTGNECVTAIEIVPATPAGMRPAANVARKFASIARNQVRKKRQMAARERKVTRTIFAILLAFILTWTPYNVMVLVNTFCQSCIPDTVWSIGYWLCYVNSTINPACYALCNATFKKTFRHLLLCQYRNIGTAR
smiles,measurement,setting,value
CCOC(=O)[C@]1(c2ccccc2)Oc2ccccc2[C@@H]1N,AC50,[1],3.28 µM (active)
same,AC50,[2],13.3 µM (active)
same,AC50,[3],4.93 µM (active)
same,outcome,[4],inactive
same,AC50,[5],16.5 µM (active)
same,AC50,[6],1.08 µM (active)
same,AC50,[7],7.6 µM (active)
same,AC50,[8],1.29 µM (active)
same,AC50,[9],0.184 µM (active)
O=[N+]([O-])c1ccc(Oc2ccc(Cl)cc2Cl)cc1,outcome,[10],inactive
same,outcome,[11],inactive
CC(C)(O)c1cnn2c(-c3ccc(F)c(-c4c(F)cccc4C#N)c3)cnc2n1,outcome,[8],inactive
Nc1cc(Cl)cc(C(=O)O)c1Cl,outcome,[12],inactive
COP(=S)(OC)SCN1C(=O)c2ccccc2C1=O,AC50,[10],8.63 µM (active)
same,outcome,[5],inactive
same,AC50,[13],44.4 µM (active)
same,outcome,[6],inactive
same,AC50,[7],14.9 µM (active)
Cc1ccc(N=C=O)cc1N=C=O,outcome,[6],inactive
Cc1cccc(N)c1N,outcome,[14],inactive
same,outcome,[10],inactive
same,AC50,[8],16.8 µM (active)
Nc1ccc(N=Nc2ccccc2)cc1,outcome,[5],inactive
CCCCCCCCCCCCCN1CC(C)OC(C)C1 (stereo unspecified),outcome,[2],inactive
COC(=O)Nc1nc2ccccc2[nH]1,outcome,[15],inactive
same,outcome,[8],inactive
[Cl-].[Cl-].[Hg+2],AC50,[1],1.48 µM (active)
same,AC50,[2],4.13 µM (active)
same,AC50,[3],0.428 µM (active)
same,AC50,[14],14.7 µM (active)
same,AC50,[15],8.85 µM (active)
same,AC50,[10],0.838 µM (active)
same,AC50,[5],0.275 µM (active)
same,outcome,[12],inactive
same,AC50,[13],0.321 µM (active)
same,AC50,[11],18 µM (active)
same,AC50,[7],36.7 µM (active)
same,AC50,[9],2.86 µM (active)
same,AC50,[16],25 µM (active)
same,AC50,[17],38.6 µM (active)
CCC[CH2][Sn]([Cl])([CH2]CCC)[CH2]CCC,AC50,[2],17.6 µM (active)
same,outcome,[3],inactive
same,AC50,[14],1.58 µM (active)
same,AC50,[15],10.3 µM (active)
same,AC50,[10],1.08 µM (active)
same,AC50,[5],0.593 µM (active)
same,AC50,[12],1.77 µM (active)
same,AC50,[13],1.21 µM (active)
same,AC50,[18],7.85 µM (active)
same,AC50,[11],0.228 µM (active)
same,AC50,[6],17.2 µM (active)
same,AC50,[7],5.79 µM (active)
same,AC50,[9],8.26 µM (active)
same,AC50,[16],10.6 µM (active)
same,AC50,[17],2.25 µM (active)
CN(C)C(=O)Nc1ccc(Cl)cc1,outcome,[12],inactive
